From the supplement of paper PMC12024424
Structures can show the parent of a compound that is named as a salt.

Assays:
[1] = tested on: Staphylococcus aureus Sa2 (MRSA, cystic fibrosis isolate); experiment: growth reduction vs untreated control (OD550); higher = stronger antibacterial activity; settings: 0.1 mM; 24 h
Procedure: (§1)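 Single-dose screen of the MedChem Express Drug Repurposing Library (0.1 mM, 1% DMSO) against planktonic MRSA S. aureus Sa2 (CF isolate) in TSB in 96-well plates, 37 °C aerobic, 24 h. Assays were run in triplicate and repeated twice.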

[2] = tested on: Staphylococcus aureus Sa2 (MRSA, cystic fibrosis isolate); experiment: growth reduction vs untreated control (viable cell count); higher = stronger antibacterial activity; extreme values may be limits of the assay; settings: 0.1 mM; 24 h
Procedure: as §1

SMILES	growth reduction [1]	growth reduction [2]
O=C(O)c1ccc2nc(-c3cc(Cl)cc(Cl)c3)oc2c1 [Tafamidis meglumine]	93.9%	98%
Cc1ccc([C@@H]2O[C@H](CO)[C@@H](O)[C@H](O)[C@H]2O)cc1Cc1ccc(-c2ccc(F)cc2)s1 [Canagliflozin]	100%	100%
CCCCCCCCc1ccc(CCC(N)(CO)CO)cc1 [Fingolimod (hydrochloride)]	100%	100%
O=C(O)c1ccccc1Nc1cccc(C(F)(F)F)c1 [Flufenamic acid]	93.6%	98%
CCCCOc1nc(N)c2c(n1)N(Cc1cccc(CN3CCCC3)c1)CC(=O)N2 [Vesatolimod]	100%	98%
O=C(O)c1ccc2c(c1)CCCC(c1ccc(Cl)cc1Cl)=C2c1ccc(O[C@H]2CCN(CCCF)C2)cc1	100%	100%
CCCCCCCCc1ccc(CCC(N)(CO)CO)cc1 [Fingolimod]	100%	100%
CC(C)(C)C(=O)Oc1ccc(S(=O)(=O)Nc2ccccc2C(=O)NCC(=O)O)cc1 [Sivelestat (sodium)]	92.9%	93%
CCOC(=O)C1=C(C)NC(C)=C(C(=O)OC)C1c1cccc(Cl)c1Cl (stereo not drawn) [Felodipine]	100%	100%
CO[C@@H](Cc1ccc(OCCc2nc(-c3ccccc3)oc2C)c2ccsc12)C(=O)O [Aleglitazar]	92.2%	90%
Cc1cccc(/C=N/Nc2cc(N3CCOCC3)nc(OCCc3ccccn3)n2)c1 [Apilimod]	100%	93%
OC1(c2ccc(Cl)c(C(F)(F)F)c2)CCN(CCCC(c2ccc(F)cc2)c2ccc(F)cc2)CC1 [Penfluridol]	100%	100%
C[C@@H](O[C@H]1OCCN(Cc2n[nH]c(=O)[nH]2)[C@H]1c1ccc(F)cc1)c1cc(C(F)(F)F)cc(C(F)(F)F)c1 [Aprepitant]	98.2%	100%
Cn1c(O)c(C2=c3ccccc3=NC2=O)c2ccccc21 [Meisoindigo]	100%	100%
CCCCCCCCCCCCCCCCCCOP(=O)([O-])OC1CC[N+](C)(C)CC1 [Perifosine]	96.9%	100%
NC(N)=NC(=O)c1nc(Cl)c(N2CCCCCC2)nc1N [5-(N,N-Hexamethylene)-amiloride]	100%	100%
CCc1cc(-c2noc(-c3cc(OC)nc(C4CCCC4)c3)n2)cc(C)c1OC[C@@H](O)CO [Cenerimod]	100%	100%
CC(C)(C)C#Cc1cc(N(C(=O)[C@H]2CC[C@H](C)CC2)[C@H]2CC[C@H](O)CC2)c(C(=O)O)s1 [Lomibuvir]	91.1%	95%
COc1cc2c(cc1Cc1cccc(Cl)c1F)c(=O)c(C(=O)O)cn2[C@H](CO)C(C)C [Elvitegravir]	100%	100%
CC1(C)CC=C(c2nc(C3CC(C)(C)OC(C)(C)C3)ccc2NC(=O)c2nc(C#N)c[nH]2)CC1 [Edicotinib]	99.3%	100%
CCc1nc(-c2cccc(C)c2)c(-c2ccnc(NC(=O)c3ccccc3)c2)s1	100%	100%
CCCSc1nc(N[C@@H]2C[C@H]2c2ccc(F)c(F)c2)c2nnn([C@@H]3C[C@H](OCCO)[C@@H](O)[C@H]3O)c2n1 [Ticagrelor]	100%	98%
CC(OC(=O)c1ccc(Cc2c(O)c3ccccc3oc2=O)cc1)(C(F)(F)F)C(F)(F)F [Tecarfarin]	100%	100%
C=CC(=O)Nc1cc(Nc2nccc(-c3cn(C)c4ccccc34)n2)c(OC)cc1N(C)CCN(C)C [Osimertinib (dimesylate)]	100%	100%
O=c1[nH]c(=O)n([C@H]2C[C@H](O)[C@@H](CO)O2)cc1/C=C/Br [Brivudine]	100%	100%
CC(C)N(CCCCOCC(=O)NS(C)(=O)=O)c1cnc(-c2ccccc2)c(-c2ccccc2)n1 [Selexipag]	100%	100%
CC1(C)CCC2=C(O1)c1ccccc1C(=O)C2=O [β-Lapachone]	100%	100%
CCOc1nc2cccc(C(=O)OC(C)OC(=O)OC3CCCCC3)c2n1Cc1ccc(-c2ccccc2-c2nn[nH]n2)cc1 (stereo not drawn) [Candesartan Cilexetil]	100%	100%
CC1(C)S[C@@H]2[C@H](NC(=O)[C@H](N)c3ccccc3)C(=O)N2[C@H]1C(=O)OCOC(=O)[C@@H]1N2C(=O)C[C@H]2S(=O)(=O)C1(C)C [Sultamicillin (tosylate)]	100%	100%
